Experimental data: article PMC11062922 (Nature Chemical Biology, 2023)
Like-named read-outs stand apart in the source and are kept apart here.

Tests used:
Design in all cases: species or system human, MV4-11 + K-562 + COLO205 + SK-N-BE2 + OVCAR-8
ADRBK1 = conditions: read-out: apparent Kd, n = 1
AKT1 = conditions: read-out: apparent Kd, n = 1
AKT2 = conditions: read-out: apparent Kd, n = 1
CDK6 = conditions: read-out: apparent Kd, n = 1
MAP2K1 = conditions: read-out: apparent Kd, n = 1
MAP2K2 = conditions: read-out: apparent Kd, n = 1
NNT = conditions: read-out: apparent Kd; compound concentrations: 100 nM and 1000 nM (sheet 'Samples'), CATDS: 0.14240170913061401; n = 1
NQO1 = conditions: read-out: apparent Kd, n = 1
CSNK1A1 = conditions: read-out: apparent Kd; compound concentrations:100 nM and 1000 nM (sheet 'Samples'); n = 1
MAP3K4 = conditions: read-out: apparent Kd; compound concentrations:100 nM and 1000 nM (sheet 'Samples'); n = 1
MAPK14 = conditions: read-out: apparent Kd, compound concentrations: 100 nM and 1000 nM (sheet 'Samples'), n = 1
NCL = conditions: read-out: apparent Kd, n = 1
OPA1 = conditions: read-out: apparent Kd; compound concentrations:100 nM and 1000 nM (sheet 'Samples'); n = 1
PIM2 = conditions: read-out: apparent Kd; compound concentrations:100 nM and 1000 nM (sheet 'Samples'); n = 1
PIP4K2C = conditions: read-out: apparent Kd; compound concentrations:100 nM and 1000 nM (sheet 'Samples'); n = 1
PRKAG2 = conditions: read-out: apparent Kd; compound concentrations:100 nM and 1000 nM (sheet 'Samples'); n = 1
PYGL = conditions: read-out: apparent Kd, n = 1
STK16 = conditions: read-out: apparent Kd; compound concentrations:100 nM and 1000 nM (sheet 'Samples'); n = 1
STK26 = conditions: read-out: apparent Kd; compound concentrations:100 nM and 1000 nM (sheet 'Samples'); n = 1
MAP2K5 = conditions: read-out: apparent Kd; compound concentrations:100 nM and 1000 nM (sheet 'Samples'); n = 1
RIOK2 = conditions: read-out: apparent Kd, n = 1
RIPK3 = conditions: read-out: apparent Kd; compound concentrations:100 nM and 1000 nM (sheet 'Samples'); n = 1
MAP2K3 = conditions: read-out: apparent Kd; compound concentrations:100 nM and 1000 nM (sheet 'Samples'); n = 1
MAPK10 = conditions: read-out: apparent Kd; compound concentrations:100 nM and 1000 nM (sheet 'Samples'); n = 1
MAPK11 = conditions: read-out: apparent Kd; compound concentrations:100 nM and 1000 nM (sheet 'Samples'); n = 1
MAPK9 = conditions: read-out: apparent Kd, n = 1
MAPKAPK2 = conditions: read-out: apparent Kd, n = 1
CDK16 = conditions: read-out: apparent Kd; compound concentrations:100 nM and 1000 nM (sheet 'Samples'); n = 1
GSK3A = conditions: read-out: apparent Kd; compound concentrations:100 nM and 1000 nM (sheet 'Samples'); n = 1
GSK3B = conditions: read-out: apparent Kd; compound concentrations:100 nM and 1000 nM (sheet 'Samples'); n = 1
MAP3K1 = conditions: read-out: apparent Kd; compound concentrations:100 nM and 1000 nM (sheet 'Samples'); n = 1
MYLK3 = conditions: read-out: apparent Kd; compound concentrations:100 nM and 1000 nM (sheet 'Samples'); n = 1
NLK = conditions: read-out: apparent Kd; compound concentrations:100 nM and 1000 nM (sheet 'Samples'); n = 1
STK11 = conditions: read-out: apparent Kd; compound concentrations:100 nM and 1000 nM (sheet 'Samples'); n = 1
TGFBR2 = conditions: read-out: apparent Kd; compound concentrations:100 nM and 1000 nM (sheet 'Samples'); n = 1
PIK3C3 = conditions: read-out: apparent Kd; compound concentrations: 100 nM and 1000 nM (sheet 'Samples'), CATDS: 0.115592517664726; n = 1
PIK3CB = conditions: read-out: apparent Kd; compound concentrations: 100 nM and 1000 nM (sheet 'Samples'), CATDS: 0.13740958062808101; n = 1
TAOK3 = conditions: read-out: apparent Kd; compound concentrations: 100 nM and 1000 nM (sheet 'Samples'), CATDS: 0.106339903242866; n = 1
CDC42 = conditions: read-out: apparent Kd; compound concentrations: 100 nM and 1000 nM (sheet 'Samples'), CATDS: 0.22290293584535001; n = 1
DCTPP1 = conditions: read-out: apparent Kd; compound concentrations: 100 nM and 1000 nM (sheet 'Samples'), CATDS: 0.21946869965493901; n = 1
DJA1 = system: T1, DJA1; conditions: read-out: apparent Kd; compound concentrations: 100 nM and 1000 nM (sheet 'Samples'), CATDS: 0.217792726025238; n = 1
T1 construct: gene DNAJA1

IRAK4 = conditions: read-out: apparent Kd; compound concentrations: 100 nM and 1000 nM (sheet 'Samples'), CATDS: 0.188463756574588; n = 1
[1] = compound concentrations:100 nM and 1000 nM (sheet 'Samples')

Cn1cc(C2=C(c3ccc4ccccc4c3)C(=O)NC2=O)c2ccccc21 [RO0317254-000]
potency estimated from few doses (ADRBK1; compound concentrations: 100 nM and 1000 nM (sheet 'Samples'), CATDS: 0.11613570195442): 2340 nM | potency estimated from few doses (AKT1; compound concentrations: 100 nM and 1000 nM (sheet 'Samples'), CATDS: 0.12373221048930499): 2050 nM | potency estimated from few doses (AKT2; compound concentrations: 100 nM and 1000 nM (sheet 'Samples'), CATDS: 0.121499008172246): 2130 nM | potency estimated from few doses (CDK6; compound concentrations: 100 nM and 1000 nM (sheet 'Samples'), CATDS: 0.120580307710246): 2160 nM | potency estimated from few doses (MAP2K1; compound concentrations: 100 nM and 1000 nM (sheet 'Samples'), CATDS: 0.131345384217323): 1820 nM | potency estimated from few doses (MAP2K2; compound concentrations: 100 nM and 1000 nM (sheet 'Samples'), CATDS: 0.121431246351448): 2130 nM | potency estimated from few doses (NNT): 1570 nM | potency estimated from few doses (NQO1; compound concentrations: 100 nM and 1000 nM (sheet 'Samples'), CATDS: 0.12637990091667001): 1960 nM

Cc1ccc(NC(=O)CC2CC2)cc1-c1ccc(C(=O)NCC2CC2)cc1 [GW796920X]
potency estimated from few doses (ADRBK1; [1]): 1860 nM | potency estimated from few doses (AKT1; [1]): 1770 nM | potency estimated from few doses (AKT2; [1]): 1680 nM | potency estimated from few doses (CSNK1A1): 2220 nM | potency estimated from few doses (MAP2K2; [1]): 2220 nM | potency estimated from few doses (MAP3K4): 1800 nM | potency estimated from few doses (MAPK14; CATDS: 0.122142095126863): 629 nM | potency estimated from few doses (NCL; [1]): 2300 nM | potency estimated from few doses (OPA1): 1700 nM | potency estimated from few doses (PIM2): 1740 nM | potency estimated from few doses (PIP4K2C): 1650 nM | potency estimated from few doses (PRKAG2): 1310 nM | potency estimated from few doses (PYGL; [1]): 2130 nM | potency estimated from few doses (STK16): 2170 nM | potency estimated from few doses (STK26): 1450 nM

O=C(O)C(F)(F)F.O=C(O[C@H]1CN[C@H](C#Cc2cc3ncnc(Nc4ccc(Cc5ccccc5)cc4)c3s2)C1)N1CCOCC1 [GSK238583A]
potency estimated from few doses (ADRBK1; [1]): 1670 nM | potency estimated from few doses (AKT2; [1]): 1770 nM | potency estimated from few doses (MAP2K5): 646 nM | potency estimated from few doses (RIOK2; [1]): 2420 nM | potency estimated from few doses (RIPK3): 2260 nM

O=C(NCCCN1CCOC1=O)c1cnc(NCc2cc(Cl)ccc2Cl)nc1NC1CCCC1 [PFE-PKIS_12]
potency estimated from few doses (ADRBK1; [1]): 1110 nM

C[C@@H](Cn1ncnn1)Nc1ncc2cc(Oc3ccc(F)cc3F)c(=O)n(C)c2n1 [RO5067310-000]
potency estimated from few doses (ADRBK1; [1]): 2270 nM | potency estimated from few doses (AKT1; [1]): 1750 nM | potency estimated from few doses (MAP2K3): 1770 nM | potency estimated from few doses (MAPK10): 424 nM | potency estimated from few doses (MAPK11): 30.9 nM | potency estimated from few doses (MAPK9; [1]): 265 nM | potency estimated from few doses (MAPKAPK2; [1]): 3.25 nM

CCS(=O)(=O)c1ccc(OC)c(Nc2ncc(-c3ccccc3Cl)o2)c1 [GW622055X]
potency estimated from few doses (ADRBK1; compound concentrations: 100 nM and 1000 nM (sheet 'Samples'), CATDS: 0.49324160998550998): 1780 nM | potency estimated from few doses (RIOK2; compound concentrations: 100 nM and 1000 nM (sheet 'Samples'), CATDS: 0.50694616971053197): 1680 nM

O=C(Nc1n[nH]c2nc(-c3cccc(O)c3)ccc12)C1CC1 [SB-711805]
potency estimated from few doses (AKT1; [1]): 1900 nM | potency estimated from few doses (AKT2; [1]): 2070 nM | potency estimated from few doses (CDK16): 2150 nM | potency estimated from few doses (CDK6; [1]): 1880 nM | potency estimated from few doses (GSK3A): 147 nM | potency estimated from few doses (GSK3B): 223 nM | potency estimated from few doses (MAP2K1; [1]): 2170 nM | potency estimated from few doses (MAP2K2; [1]): 2290 nM | potency estimated from few doses (MAP3K1): 1840 nM | potency estimated from few doses (MYLK3): 1310 nM | potency estimated from few doses (NLK): 1150 nM | potency estimated from few doses (NQO1; [1]): 1330 nM | potency estimated from few doses (STK11): 2400 nM | potency estimated from few doses (STK26): 2270 nM | potency estimated from few doses (TGFBR2): 644 nM

Cl.Cn1c(=O)c(Oc2ccc(F)cc2F)cc2cnc(NCC(C)(C)O)nc21 [RO3308967-001]
potency estimated from few doses (ADRBK1; compound concentrations: 100 nM and 1000 nM (sheet 'Samples'), CATDS: 0.168792750193444): 1780 nM | potency estimated from few doses (MAPK14; CATDS: 0.54620788714076096): 44 nM | potency estimated from few doses (MAPK9; compound concentrations: 100 nM and 1000 nM (sheet 'Samples'), CATDS: 0.17242966969454199): 1600 nM | potency estimated from few doses (MAPKAPK2; compound concentrations: 100 nM and 1000 nM (sheet 'Samples'), CATDS: 0.40894707261739799): 76.7 nM

Cc1nc(Nc2cnn(C3CCNCC3)c2)nc2c1N(C)C(=O)c1cc3ccccc3cc1N2C [HTH-01-015]
potency estimated from few doses (AKT1; compound concentrations: 100 nM and 1000 nM (sheet 'Samples'), CATDS: 0.123501580073808): 1310 nM | potency estimated from few doses (AKT2; compound concentrations: 100 nM and 1000 nM (sheet 'Samples'), CATDS: 0.10314044451286999): 1870 nM | potency estimated from few doses (MAP2K1; compound concentrations: 100 nM and 1000 nM (sheet 'Samples'), CATDS: 9.8973729248026707E-2): 2060 nM | potency estimated from few doses (MAP2K2; compound concentrations: 100 nM and 1000 nM (sheet 'Samples'), CATDS: 0.112091584059978): 1580 nM | potency estimated from few doses (NCL; compound concentrations: 100 nM and 1000 nM (sheet 'Samples'), CATDS: 0.116162101404393): 1470 nM | potency estimated from few doses (PIK3C3): 1480 nM | potency estimated from few doses (PIK3CB): 1080 nM | potency estimated from few doses (PYGL; compound concentrations: 100 nM and 1000 nM (sheet 'Samples'), CATDS: 9.7642966529981307E-2): 2120 nM | potency estimated from few doses (TAOK3): 1760 nM

O=C1N=C(N[C@H](CO)Cc2ccccc2)S/C1=C\c1ccc2ncccc2c1 [RO4503319-000]
potency estimated from few doses (AKT2; compound concentrations: 100 nM and 1000 nM (sheet 'Samples'), CATDS: 0.16502460627676999): 2470 nM | potency estimated from few doses (CDC42): 1290 nM | potency estimated from few doses (DCTPP1): 1330 nM | potency estimated from few doses (DJA1): 1350 nM | potency estimated from few doses (IRAK4): 1810 nM
